# Values joined by “and” are separate entries in the source; they are usually repeats but may differ in a detail not shown here. Equal entries are not always repeated. Active and inactive are the calls of the source. The calls were made as follows: active = hit-call score of the fitted dose curve at least 0.9, where 1 is the maximum; inactive = score below 0.9.
# What was measured:
# [1] = CCTE_Shafer_MEA_dev_correlation_coefficient_mean: CCTE's Neural Network Formation Assay for Mean Correlation Coefficient, Shafer Lab (AID 2284093);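 as to AC50: well mean pairwise spike train correlation integrated as AUC over recording days 5 to 12; potency fitted for loss of correlation relative to DMSO vehicle wells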
# Method in brief: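 Spontaneous activity recorded on days 5, 7, 9 and 12 post-plating; pairwise spike correlations are averaged across active electrodes and collapsed to an area-under-curve. Rat cortical cultures are dosed from plating through 12 days, with compound renewed at media changes.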
# [2] = IUF_NPC1b_proliferation_BrdU_72hr: Leibniz Research Institute for Environmental Medicine (IUF) 72-hour Neural Progenitor Cell Bromodeoxyuridine (BrdU) Proliferation Assay (NPC1b) (AID 2284207)
# Method in brief: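 BrdU luminescence ELISA quantified DNA synthesis over the last 16 h of a 72 h exposure, fitted against DMSO. Primary hNPC spheres from gestational week 16-19 cortex grown with EGF/FGF at 37C, pH 7.2-7.6.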
# [3] = IUF_NPC1a_proliferation_area_72hr: Leibniz Research Institute for Environmental Medicine (IUF) 72-hour Neural Progenitor Cell Proliferation Area Assay (NPC1a) (AID 2284208)
# Method in brief: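 Spheres of 0.3 mm are plated singly in growth-factor medium and exposed from day 0. After three days at 37C and 5% CO2, sphere area is measured by phase contrast imaging, with activity referenced to DMSO.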
# [4] = IUF_NPC1_viability_72hr: Viability Assessment at 72 hours in the Leibniz Research Institute for Environmental Medicine (IUF) Neural Progenitor Cell Proliferation Assay (NPC1) (AID 2284209)
# Method in brief: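 hNPC spheres, 1/well, EGF+FGF medium, 37C/5% CO2; dosed day 0, 72 h, no re-dosing. Resazurin reduction (alamar blue) fluorescence; DMSO = negative control/baseline; growth-factor-free wells as positive control.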
# [5] = CCTE_Mundy_HCI_Cortical_Synap_Neur_Matur_NeuriteSpotCountPerNeuriteLength: CCTE's Synaptogenesis and Neurite Maturation Assay in rat cortical cells for Neurite Spot Count per Neurite Length, Mundy Lab (AID 2284210)
# Method in brief: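 Rat primary cortical cultures, AraC added at DIV 5 to suppress glia; chemical exposure from DIV 7 to DIV 12. Fixed cells stained for MAP2 and synaptophysin plus Hoechst; synaptophysin puncta per neurite length quantified by high-content imaging, relative to DMSO.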
# [6] = CCTE_Mundy_HCI_Cortical_Synap_Neur_Matur_BPCount: CCTE's Synaptogenesis and Neurite Maturation Assay in rat cortical cells for Branch Point Count, Mundy Lab (AID 2284211)
# Procedure: CCTE_Mundy_HCI_Cortical_Synap&Neurite_Matur is a multiplexed, cell-based-readout assay that uses rat primary cortical cells with measurements taken at 288.33 hours after chemical dosing in a microplate: 96-well plate.CCTE_Mundy_HCI_Cortical_Synap_Neur_Matur_BPCount is one of eight components of the CCTE_Mundy_HCI_Cortical_Synap&Neurite_Matur assay. It measures synaptogenesis and neurite maturation related to number of branch points using High Content Imaging of fluorescently labelled markers.[…] Using a type of morphology reporter, loss -of-signal activity can be used to understand developmental effects.
# Cells are plated onto 96 well plates and allowed 2 hr for attachment to the substrate. At days in vitro (DIV) 5, Cytosine Arabinoside (AraC) is added to arrest glial cell growth. Chemicals are dosed and a media change is performed at DIV 7 of differentiation and is continued through DIV 12 when the experiment is terminated. Cells are fixed with […] and Hoechst Dye. Cells are stained using Millipore Mouse anti-MAP2MAB3418 (1:800) and Millipore Rabbit anti-Synaptophysinsc-1750 (1:250) primary antibodies and Alexa Fluor-488 goat anti-mouse and AlexaFluor-546 goat anti-rabbit secondary antibodies to label neuronal cell nuclei, synapses and neurites. A Cellomics ArrayScan VTi HCS Reader is used for automated image acquisition and analysis of neurite outgrowth.
# [7] = CCTE_Mundy_HCI_Cortical_NOG_NeuriteCount: CCTE's Neurite Outgrowth Assay in rat cortical cells for Neurite Count, Mundy Lab (AID 2284212);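 also: cells fixed about two days after chemical exposure began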
# Method in brief: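 Neurite number per cell from high-content imaging of betaIII-tubulin immunostaining, with Hoechst nuclear counterstain.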
# [8] = CCTE_Mundy_HCI_Cortical_NOG_NeuriteLength: CCTE's Neurite Outgrowth Assay in rat cortical cells for Neurite Length, Mundy Lab (AID 2284213);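 as to AC50: neurites imaged about 48 to 50 h after chemical exposure began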
# Method in brief: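 Neurite length was read by high-content imaging of βIII-tubulin-labelled neurites in rat primary cortical cultures. Activity was fitted relative to DMSO.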
# [9] = UKN2_HCS_IMR90_neural_migration: University of Konstanz (UKN) Leist Lab Neural Crest Cell Migration Assay in human induced IMR90 Pluripotent Stem Cells (UKN2) (AID 2284204); details: actives raise or lower the signal
# Method in brief: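 iPSC-derived IMR90 neural crest cells seeded around stoppers on PLO/laminin/fibronectin; migration started in N2-S medium with EGF/FGF, compounds added after 24 h for 24 h. Migration into cell-free area imaged after calcein-AM/Hoechst staining; bidirectional fit versus DMSO.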
# [10] = UKN4_HCS_LUHMES_neurite_outgrowth: University of Konstanz (UKN) Leist Lab Neurite Outgrowth Assay in human LUHMES cells (UKN4) (AID 2284206); details: actives raise or lower the signal
# Procedure: UKN4_HCS_LUHMES is a cell-based, multiplexed-readout assay screening for neurite outgrowth and cell viability that uses LUHMES, a human central nervous system cell line, with measurements taken at […] after chemical dosing in a microplate: 96-well plate. UKN4, also referred to as NeuriTox, is an assay that uses LUHMES neuronal precursors as a model of dopaminergic neuronal differentiation. Following a 2-day differentiation period, cells are exposed to chemicals for 24 hr and neurite area is evaluated as a marker of neurite outgrowth using high-content imaging of cells stained with calcein AM. Cell viability is assessed using stain Hoechst H-33342.UKN4_HCS_LUHMES_neurite_outgrowth is an assay component measured from the UKN4_HCS_LHUMES assay. It is designed to make measurements of neurite outgrowth, a form of morphology reporter, as detected with Fluorescence intensity signals by HCS Fluorescent Imaging.The assay endpoint UKN4_HCS_LUHMES_neurite_outgrowth was analyzed with bidirectional fitting relative to DMSO as the negative control and baseline of activity. Using a type of morphology reporter, gain or loss-of-signal activity can be used to understand developmental effects. To generalize the intended target to other relatable targets, this assay endpoint is annotated to the neurodevelopment intended target family, where the subfamily is neurite outgrowth. […]
smiles,measurement,setting,value
CN(C)CCOC(C)(c1ccccc1)c1ccccn1 (configuration not stated),outcome,[1],inactive
same,outcome,[2],inactive
same,outcome,[3],inactive
same,outcome,[4],inactive
same,outcome,[5],inactive
same,outcome,[6],inactive
same,outcome,[7],inactive
same,outcome,[8],inactive
COCCOCCOCCO,outcome,[1],inactive
same,outcome,[9],inactive
same,outcome,[2],inactive
same,outcome,[3],inactive
same,outcome,[4],inactive
same,outcome,[5],inactive
same,outcome,[6],inactive
same,outcome,[7],inactive
same,outcome,[8],inactive
COCCc1ccc(OCC(O)CNC(C)C)cc1 (configuration not stated),outcome,[1],inactive
same,outcome,[2],inactive
same,outcome,[3],inactive
same,outcome,[4],inactive
same,outcome,[5],inactive
same,outcome,[6],inactive
same,outcome,[7],inactive
same,outcome,[8],inactive
FC(F)(F)COCC(F)(F)F,outcome,[1],inactive
Oc1c(Cl)cc(Cl)c(Cl)c1Cc1c(O)c(Cl)cc(Cl)c1Cl,AC50,[1],765 nM (active) and 832 nM (active)
same,AC50,[9],885 nM (active)
same,AC50,[10],7.47 µM (active)
same,AC50,[2],13.4 µM (active)
same,AC50,[3],17.6 µM (active)
same,outcome,[4],inactive
same,outcome,[5],inactive
same,AC50,[6],8.53 µM (active)
same,AC50,[7],31 µM (active)
same,AC50,[8],23.1 µM (active)
CS(=O)(=O)OCCCCOS(C)(=O)=O,outcome,[1],inactive

# From PubChem BioAssay (EPA / NIEHS)
